Sampled rows, rich in hits. Any-hit rate of the full collection: about 21%.
Pf growth 48h – Primary qHTS for delayed death inhibitors of the malarial parasite plastid, 48 hour incubation; P. falciparum luciferase growth in erythrocytes, 48 h; Potency, µM (titrated, usually from 28.7 µM), inactives show at the top dose activity change, negative = inhibition, usual class: inhibitors; actives 5.9% (n = 310,000); AID 504832, 2011; note: potency is the fitted concentration of half-maximal effect; % is set by controls: 0 for no effect and ±100 for the full control effect
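Firefly luciferase activity from engineered P. falciparum reports growth; inhibitors lower the luminescent signal. Cultures contained 2% hematocrit erythrocytes at 0.1% final parasitemia.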
Cycloheximide cs – Cycloheximide Counterscreen for Small Molecule Inhibitors of Shiga Toxin; actives 12% (n = 300,000); AID 2314, 2010; cell reporter, cycloheximide protein synthesis inhibition counterscreen; max response, %; in the data active = max response mostly above about 13%, no sharp cut-off; inactive = mostly below about 14%; note: read at 38.3 µM for the half of the compounds with a filed dose; 0% is about no effect
Shiga inhibitor – A qHTS for Small Molecule Inhibitors of Shiga Toxin; Vero cells, Shiga toxin protein synthesis inhibition reporter; inhibition, % at 38.7 µM; actives 9.2% (n = 290,000); AID 2315, 2010; in the data active = inhibition mostly above about 28%, no sharp cut-off; inactive = mostly below about 43%; note: 0% is about no effect
Pf growth 96h – Primary qHTS for delayed death inhibitors of the malarial parasite plastid, 96 hour incubation. P. falciparum luciferase reporter growth, 96 h. Potency, µM (top dose mostly 28.7 µM), without a hit: at the top dose activity change, negative = inhibition, usual class: inhibitors. actives 6.9% (n = 320,000). AID 504834, 2011; note: potency is the fitted concentration of half-maximal effect; % is set by controls: 0 for no effect and ±100 for the full control effect
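Readout is luminescence from an integrated firefly luciferase in P. falciparum. Red cells, 2% hematocrit and 0.05% parasitemia final, were cultured with compound through two parasite generations (96 hours) at 37 C, 5% CO2.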
HCMV inh – qHTS Assay for inhibitors of the human cytomegalovirus (HCMV). HFF cells, HCMV-luciferase reporter, 72 h; stronger effect = lower value. activity change, negative = inhibition, % at 57.5 µM. actives 4.5% (n = 410,000); in the data active = activity change below about -60%; inconclusive = no clear call, values can overlap the other calls; inactive = above about -39%; note: % is set by controls: 0 for no effect and ±100 for the full control effect
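Luciferase read-out from HCMV-luciferase-infected HFFs (MOI 1 PFU/cell) 72 h post infection at 37C; compounds added after 16 h cell attachment; activity normalized between buffer-only basal and Salinomycin (10uM) inhibitor controls.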
HCV inh – qHTS Assay for Inhibitors of Hepatitis C Virus (HCV). Huh7.5.1 HCVcc-Cre infection, luciferase reporter, 44 h. Potency, µM (top dose mostly 41.8 µM), for the others: at the highest dose activity change, negative = inhibition, most hits filed as inhibitors. actives 3.4% (n = 340,000). AID 651820, 2012; note: potency is the fitted concentration of half-maximal effect; % is set by controls: 0 for no effect and ±100 for the full control effect
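Luciferase read-out (15 sec integration) after a 15 min room-temperature substrate step quantifies HCVcc-Cre infection. Cells, 1,000 per well, had compound added 4 h post-plating, then virus at ~0.5 moi, and were cultured 44 h.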
The depositor's hits bear a star; i = inactive; ? = inconclusive; nt = no result given; ! = a repeat was not active. Unless noted, calls come from the whole dose curve; as a rule, active = well fitted inhibition curve with a large enough effect; inconclusive = small, poorly fitted or top-dose-only effect, or another doubt; inactive = no such curve, though single readings can be large or run the other way.

SMILES	Pf growth 48h	Cycloheximide cs	Shiga inhibitor	Pf growth 96h	HCMV inh	HCV inh
COc1cc(NC(=O)C2=CC(c3ccc(F)cc3)=NS(=O)(=O)N2C)cc(OC)c1OC	nt	nt	nt	nt	-13	nt
N#Cc1cn(CC(=O)N2CCCC2)c2ccccc12	12%	-4	-7	-29%	66	-31%
C#CCNC(=O)C[C@@H]1C[C@@]2(C(=O)OC)CC(C)(C)CC=C2N(Cc2ccco2)C1=O	nt	nt	nt	nt	4	nt
C/C(=N\NC(=O)c1cc(-c2ccc(C)s2)nc2ccccc12)c1cccnc1	-6%	22*	22	?	-23	?
COc1ccc(-c2cc3c(=O)n(CC(=O)NCc4ccc(F)cc4)ncn3n2)cc1	142%	11*	16*	7%	79	6%
C=CCS(=O)(=O)N1CCCC(Cc2ccccc2C)(C(=O)OCC)C1 (centres undefined)	?	-2	14	?	?	-6%
Cc1ccc(CCNC(=O)Cn2c(-c3cccs3)cc3ccccc32)cc1	nt	nt	nt	nt	3	nt
COc1ccc(NC(=O)CSc2nc(C)cs2)c([N+](=O)[O-])c1	nt	nt	nt	nt	-6	-7%
COc1cc(OC)cc(-c2sc3ccccc3c(=O)c2I)c1	nt	12	i	nt	nt	nt
COc1ccccc1NC(=O)CSC1=Nc2ccccc2C2=NC(CC(=O)NCc3ccco3)C(=O)N12 (centres undefined)	nt	nt	nt	nt	83	nt
CCN(CC)C(=O)CSc1nc2ccc(NC(=O)CSc3nnc(COc4ccccc4C)n3C)cc2s1	?	0	-3	9.3µM*	-20	10µM*
CCOc1ccc(Nc2cc(C(=O)NCc3ccccc3Cl)c3ccccc3n2)cc1	nt	nt	nt	nt	-11	nt
Cc1cccc(C(=O)NNC(=O)C2CCN(C(=O)OC(C)(C)C)CC2)c1	24%	6	-10	?	3	10%
COc1ccc(OCC(=O)Nc2ccc(N3CCOCC3)c(Cl)c2)cc1	?	-3	-7	nt	-18	10µM*
CC(=O)NCCNC(=O)c1ccc(NC2=NC3CS(=O)(=O)CC3S2)cc1 (centres undefined)	0%	-1	-29	12%	0	25%
COC(=O)COc1ccc(S(=O)(=O)Nc2ccc3c(c2)OCCO3)cc1C	75%	25*	68*	-7%	?	8%
COc1ccc(C(=O)NC(C)c2cnn(-c3ccccn3)c2C)o1 (centres undefined)	20%	-1	-10	?	-1	nt
COc1ccc(C(=O)Nn2c(C)nc3ccccc3c2=O)c(OC)c1	22%	4	-3	1.2µM*	40	15%
CCOCCCn1c(SCC(=O)Nc2cccc(OC)c2)nc2ccccc2c1=O	?	1	55	-8%	-73*!	?
Cn1c(=O)c2c(nc(Oc3ccc4ccccc4c3)n2C)n(C)c1=O	nt	-8	-8	?	-76*	-15%
S=C(NCc1ccccc1)N1CCN(Cc2ccc3c(c2)OCO3)CC1	34%	5	-6	-21%	-35	3%
CC(C(=O)NCc1ccco1)n1cc(C(=O)c2ccco2)c2ccccc21 (centres undefined)	?	15*	-3	-22%	-4	?
COc1ccc(S(=O)(=O)NCc2ccncc2)cc1NC(=O)c1ccc(Cl)cc1	-17%	nt	nt	?	-63*	?
COc1cc(-c2nnc(-c3cccs3)o2)cc(OC)c1OC	-19%	2	16	nt	172	?
CCOC(=O)c1ccc(Nc2nnc(C)c3ccccc23)cc1	-12%	20*	56*	-1%	-7	-13%
SMILES	Pf growth 48h	Cycloheximide cs	Shiga inhibitor	Pf growth 96h	HCMV inh	HCV inh
CC12CCC(C(=O)Nc3cc(Cl)ccc3Cl)(C(Br)C1=O)C2(C)C (centres undefined)	?	-1	14	?	?	-4%
O=C(N/N=C/c1ccccn1)c1cc(Br)ccc1O	?	32*	48*	9%	31	-4%
CC(=O)N[C@H]1C(O[C@@H]2O[C@H](C[C@@H](O)[C@H]3O[C@@H](N4CCC(=O)NC4=O)[C@H](O)[C@@H]3O)[C@H](O)[C@H](O)[C@H]2NC(=O)/C=C/CCCCCCCCCCC(C)C)OC(CO)[C@@H](O)[C@@H]1O (some centres undefined)	nt	3	-18	nt	nt	nt
OC(COc1ccc(F)cc1Cl)CN1CCC(Cc2ccccc2)CC1 (centres undefined)	12µM*	-5	1	?	?	?
Cc1nc2sc(C#N)c(N)c2c2c1CCCC2	25%	-1	-10	12µM*	?	?
Cn1cc(CCCC(=O)NCc2ccc(F)cc2)c2ccccc21	?	-4	3	2.1µM*	-37	-15%
Cc1cc(C)c(OCC(O)CNC(C)(C)C)c(C)c1 (centres undefined)	-16%	-2	21	15%	-18	?
COc1ccc(-c2c(C#N)c(SCC(=O)Nc3ccccc3C)nc(C)c2C(=O)Nc2ccccc2)cc1OC	nt	nt	nt	nt	40	nt
O=C(/C=C/CCc1ccc2c(c1)OCO2)N1CCCCC1	nt	nt	nt	nt	1	-13%
O=C(NC1CC1)C1=C[C@H](c2csc3ccccc23)C[C@H](OCCCCO)O1	?	9	-2	-13%	1	-19%
CN(c1ccccc1)S(=O)(=O)c1cccc(C(=O)N2CCCCCC2)c1	11%	nt	nt	?	-34	?
Cc1ccc(NC(=O)C2C3CCC(O3)C2C(=O)O)c(Br)c1 (centres undefined)	69%	3	9	-9%	30	6%
O=[N+]([O-])c1cccc(-c2csc(CS(=O)(=O)Cc3ccco3)n2)c1	3%	16*	10	15%	-40	-7%
CC(c1ccccc1)c1nnc(NC(=O)Nc2ccccc2F)s1 (centres undefined)	-12%	45*	72*	7%	1	-7%
COc1ccc(N2CCN(C(=O)c3ccc4c(c3)N(Cc3ccc(F)cc3)C(=O)c3ccccc3S4=O)CC2)cc1 (centres undefined)	nt	nt	nt	nt	-30	nt

Screening results as filed in PubChem BioAssay.
